Compound activity from PubChem BioAssay.
Compounds with a hit are over-represented: about 5.3% of the library has one in this group of screens.
ALOX12 inhib – 12-hLO (ALOX12) enzyme inhibition; P18054; purified 12-hLO, xylenol orange hydroperoxide absorbance; Potency, µM (highest dose often 57.1 µM), most hits filed as inhibitors; 0.12% of 150,000 active; also: nearly all actives have a fitted effect of over 55% in size
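Xylenol orange chromogenic assay: hydroperoxide from 12hLO oxidises Fe(II), giving red-shifted Fe(III)-XO absorbance. Conditions: 150 nM enzyme, 40 uM arachidonic acid, 25 mM Hepes pH 7.0, 0.01% Triton X-100, 30 min, room temperature.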
IMPase Li inh – cell-permeable IMPase inhibitors with lithium potentiation; Potency, µM (highest dose often 59.4 µM), actives largely listed as inhibitors; AID 1457; 0.35% of 210,000 active; CHO-M1 cells, IP1 TR-FRET (IP-One), carbachol + lithium;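 also: IP1 builds up when IMPase is blocked and the TR-FRET signal falls; nearly all actives have a fitted effect of over 50% in size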
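Lithium-sensitised IP1 accumulation assay; M1-expressing CHO cells treated 30 min at 37C with compound. Competitive antibody detection by time-resolved FRET followed a 10 min room-temperature lysis step.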
PNC assembly inh – inhibitors of perinucleolar compartment assembly | PC3M PTB-GFP, PNC prevalence imaging, 16 h; stronger effect = lower value | AID 2417 | activity change (PNC), negative = inhibition, % at 10 µM | 3.1% of 140,000 active;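 active = readout at or below -70, meaning at least 70% loss of cells showing the perinucleolar compartment, a nuclear body marking cancer cells; inconclusive = readout between -30 and a set limit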
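Compounds are pinned in duplicate onto adhered PC3M cells stably expressing GFP-tagged PTB and incubated 16 h at 37 C. Cells are then fixed, nuclei stained with Hoechst, and PNC-positive cells counted.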
ALOX15B inhib – 15-hLO-2 (ALOX15B) enzyme inhibition; O15296; purified 15hLO-2, xylenol orange hydroperoxide absorbance; Potency, µM (titrated, usually from 57.1 µM), most hits filed as inhibitors; 0.56% of 110,000 active; AID 881; also: nearly all actives have a fitted effect of over 60% in size
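Enzyme 50 nM, AA 45 uM, 25 mM Hepes pH 7.5 + 0.01% Triton X-100; cpd preinc 15 min RT, rxn 90 min RT; stop/detect with 200 uM XO + 300 uM Fe(II) in 50 mM H2SO4, 30 min; A573/A405.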
HPGD block – blocks human HPGD enzyme activity; P15428; AID 894; 4.3% of 150,000 active; purified HPGD, NADH fluorescence kinetic, PGE2 substrate; Potency, µM, actives largely listed as inhibitors; active = well fitted inhibition curve with a large enough effect, not every such curve was filed as active; inconclusive = small, poorly fitted or top-dose-only effect, or another doubt; inactive = no such curve, though single readings can be large or run the other way
Target sequence (P15428 whole entry, looked up): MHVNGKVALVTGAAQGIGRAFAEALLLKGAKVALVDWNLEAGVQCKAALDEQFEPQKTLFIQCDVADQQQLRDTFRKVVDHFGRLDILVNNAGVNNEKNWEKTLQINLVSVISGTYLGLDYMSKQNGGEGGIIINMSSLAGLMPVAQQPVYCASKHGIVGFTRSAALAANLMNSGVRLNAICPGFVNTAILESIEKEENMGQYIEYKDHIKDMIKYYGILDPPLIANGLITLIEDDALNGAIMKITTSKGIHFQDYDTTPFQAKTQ
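20 nM HPGD preincubated 15 min at room temperature with compound in 50 mM Tris-HCl pH 8, 0.01% Tween 20. Started with 1 mM NAD+ and 30 uM prostaglandin E2; NADH fluorescence (360/450 nm) read 5 times over 30-s intervals, last minus first.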
IMPase inh – IMPase inhibition in cells; CHO-M1 cells, IP1 accumulation, HTRF TR-FRET ratio; P97697; 120,000 tested, under 10 active; inhibition (IP1 accumulation), % at 46.1 µM; AID 901; active = well fitted curve in the direction sought with a large enough effect in the signal ratio, not every such curve was filed as active; inconclusive = small, poorly fitted or top-dose-only effect, or a change in a side signal; inactive = no such curve, though single readings can be large or run the other way; the % refers to the signal ratio;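 also: cells stimulated with carbachol in lithium chloride buffer; higher means more IMPase inhibition seen as more IP1 and lower FRET ratio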
Target sequence (P97697 whole entry, looked up): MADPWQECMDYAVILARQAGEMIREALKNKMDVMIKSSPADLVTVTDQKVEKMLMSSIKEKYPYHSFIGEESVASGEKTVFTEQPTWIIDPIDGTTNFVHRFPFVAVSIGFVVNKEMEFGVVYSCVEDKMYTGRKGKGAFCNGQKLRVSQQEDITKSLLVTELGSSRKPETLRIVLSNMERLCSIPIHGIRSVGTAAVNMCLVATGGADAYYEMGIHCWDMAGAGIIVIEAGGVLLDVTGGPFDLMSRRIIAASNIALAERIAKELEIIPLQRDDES
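CHO-M1, 2000 cells/well, cultured 16–30 h; cpd up to 46 uM; carbachol (50 uM solution, stimulation buffer w/ 50 mM LiCl, pH 7.4), 30 min 37C; IP-One TR-FRET, 10 min RT; Ex 320/Em 665, 620; Hill-fit AC50.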
Of the large screens only hits and unclear results are named; the others gave an inactive call. Unless noted, calls follow the shape of the dose curve; as a rule, active = well fitted curve in the direction sought with a large enough effect; inconclusive = small, poorly fitted or top-dose-only effect, or another doubt; inactive = no such curve, though single readings can be large; an effect the other way counts as inactive or inconclusive.

CCOC(=O)N1C=CC=C[C@@H]2[C@@H](N3C(=O)c4ccccc4C3=O)C(=O)N21	PNC assembly inh inconclusive (no result: ALOX15B inhib, IMPase inh)
COc1ccc(Cc2nnc(-c3ccccc3)o2)cc1	none (no result: ALOX12 inhib, PNC assembly inh, ALOX15B inhib, HPGD block, IMPase inh)
C/C=C/C/C=C/CCC(=O)[C@H]1O[C@H]1C(N)=O	none (no result: ALOX12 inhib, PNC assembly inh, ALOX15B inhib, HPGD block, IMPase inh)
Cc1ccnc(NC(=S)NC(=O)c2cncc(Br)c2)c1	PNC assembly inh -100 (no result: ALOX15B inhib, IMPase inh)
O=C(O)c1cc(-c2ccccc2)nc2ccccc12	none (no result: ALOX15B inhib, IMPase inh)
Cc1cc(NC(=O)Nc2ccc(N(C)C)cc2)c2cc(F)cc(F)c2n1	none (no result: PNC assembly inh)
COc1cccc(CN2CCC(N(CCc3ccccc3)Cc3ccccc3)CC2)c1OC	none (no result: ALOX15B inhib, IMPase inh)
Clc1ccc(N2CCN(c3cnc4ccccc4n3)CC2)cc1	none
COCCNS(=O)(=O)c1ccc(-c2ccc(S(=O)(=O)NCCOC)cc2)cc1	HPGD block 11µM
COc1ccc(C(=O)N2CCN(C(=O)c3ccncc3)CC2)cc1	none
COc1c(O)c(O)cc2c1oc1c3ccccc3oc(=O)c21	ALOX12 inhib inconclusive, ALOX15B inhib inconclusive, HPGD block 13µM (no result: PNC assembly inh, IMPase inh)
CC1CCN(CCCCOc2ccccc2Br)CC1	none (no result: ALOX15B inhib, IMPase inh)
CCOC(=O)c1ccc(NC(=O)C(CC)Sc2nnc3c4ccccc4n(C)c3n2)cc1 (stereo not drawn)	none (no result: ALOX12 inhib, IMPase Li inh, PNC assembly inh, ALOX15B inhib, HPGD block)
COCCNC(=O)c1ccc(Cc2nc3ccccc3[nH]2)cc1	none (no result: IMPase Li inh, PNC assembly inh, ALOX15B inhib, IMPase inh)
Cc1ccc(S(=O)(=O)C2(C(=O)N3CCCC(C)C3)CC2)cc1 (stereo not drawn)	HPGD block 25µM
CCN(CC)C(=O)c1sc(NC(=O)c2cccc([N+](=O)[O-])c2)c(C#N)c1C	HPGD block 7.1µM (no result: ALOX15B inhib, IMPase inh)
COc1ccc(NC(=O)N2CCC(O)(c3cccnc3)CC2)c(OC)c1	PNC assembly inh -82.4
CC(C)(C)SCCNC(=O)c1ccc(Cl)c([N+](=O)[O-])c1	HPGD block 28µM (no result: ALOX15B inhib, IMPase inh)
CC(NC(=O)c1ccc(Br)o1)c1ccccc1 (stereo not drawn)	none (no result: ALOX12 inhib, PNC assembly inh, ALOX15B inhib, HPGD block, IMPase inh)
CCN(CC)CCCNC(=S)N1CCn2c(nc3ccccc32)C1	PNC assembly inh -116 (no result: ALOX15B inhib, IMPase inh)
C=CCc1cc(C(=O)N2CCCCC2)ccc1O	PNC assembly inh -81, HPGD block 4µM
C=CCNC(=O)C1CCN(c2ccc(S(=O)(=O)N3CCOCC3)cc2Cl)CC1	none (no result: ALOX12 inhib, PNC assembly inh, ALOX15B inhib, HPGD block, IMPase inh)
O=C1CC(Nc2ccc(N3CCOCC3)cc2)C(=O)N1c1ccccc1F (stereo not drawn)	ALOX12 inhib inconclusive (no result: ALOX15B inhib)
Cc1ccc(C)c(SCC(=O)Nc2cccnc2Cl)c1	none (no result: ALOX12 inhib, PNC assembly inh, ALOX15B inhib, HPGD block, IMPase inh)
O=C(Nc1ccccc1)N1CCCN(Cc2ccccc2F)C1	HPGD block 25µM
Cc1nn(CCC(N)=S)c2nc(-c3cccs3)cc(C(F)(F)F)c12	PNC assembly inh inconclusive, HPGD block 28µM (no result: ALOX15B inhib)
COc1ccccc1CP(=O)(c1ccccc1)c1ccccc1	none (no result: IMPase Li inh, ALOX15B inhib, HPGD block)
COc1ccc(Cc2nnc(-c3cccc(C)c3)o2)cc1OC	HPGD block 18µM (no result: ALOX15B inhib)
CCOc1cc(C(=S)N2CCOCC2)ccc1OS(=O)(=O)c1ccccc1[N+](=O)[O-]	PNC assembly inh inconclusive, HPGD block 16µM (no result: ALOX15B inhib, IMPase inh)
CCN(C(=O)c1ccco1)c1nnc(-c2ccc(OC)cc2)s1	PNC assembly inh -100, HPGD block inconclusive (no result: ALOX15B inhib)
O=C(NCCCO)C(=O)NCCc1ccc(Cl)cc1	none (no result: ALOX15B inhib, IMPase inh)
COC(=O)CNC(=O)C(NC(=O)OCc1ccccc1)C(C)C (stereo not drawn)	none (no result: ALOX12 inhib, PNC assembly inh, ALOX15B inhib, HPGD block, IMPase inh)
COC(=O)c1cn(CCOc2ccc(C)cc2)c2ccccc12	PNC assembly inh -82
S=C(NCCC(c1ccccc1)c1ccccc1)Nc1ccc(Cl)cc1	ALOX12 inhib inconclusive, ALOX15B inhib 25µM
O=C1ON=C(c2ccccc2)/C1=C/c1ccc(OS(=O)(=O)c2ccccc2)cc1	PNC assembly inh inconclusive, HPGD block 10µM (no result: ALOX15B inhib, IMPase inh)
CCc1nnc(NC(=O)c2ccc(-c3ccc([N+](=O)[O-])cc3Cl)o2)s1	none (no result: ALOX12 inhib, PNC assembly inh, ALOX15B inhib, HPGD block, IMPase inh)
CCNc1ncc2nc(-c3ccc(F)cc3)c(=O)n(CCC#N)c2n1	IMPase Li inh 10µM, HPGD block inconclusive (no result: PNC assembly inh, IMPase inh)
CCCCCCCNC(=O)c1ccc(N2CCC3(CC2)OCCO3)c([N+](=O)[O-])c1	PNC assembly inh -119 (no result: ALOX15B inhib)
